Pf Dd2 growth: P. falciparum Dd2 growth inhibition; activity change, % at 10 µM; 94,000 compounds, 2.3% hits; SYBR Green, 72 h; active compounds read low; AID 1159554; in the data active = activity change below about -80%; inconclusive = no clear call, values can overlap the other calls
C diff growth: C. difficile growth inhibition | Clostridium difficile clinical isolate growth, OD600, 24 h; active compounds read low | growth activity, negative = inhibition, % at 16 µg/mL (by protocol) | 86,000 compounds, 0.25% hits | AID 1259249;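 active = mean growth activity at or below -80% and every replicate also at or below -80%; inconclusive = mean at or below -80% but some replicate above -80%; inactive = mean growth activity above -80%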
T cruzi growth-1: inhibitors of T. cruzi proliferation; T. cruzi beta-gal in NIH3T3, GalScreen luminescence, 90 h; inhibition, % at 8.34 µM; 77,000 compounds, 5.9% hits;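 active = mean inhibition above about 93%, with at least 55% of replicates each passing it, limit read from the data, passing the limit was not always enough; inconclusive = only one of those two conditions holds; inactive = neither condition holds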
T cruzi growth-2: inhibitors of T. cruzi proliferation. T. cruzi beta-gal in NIH3T3, GalScreen luminescence, 90 h. 5,600 compounds, 72% hits. inhibition, % at 8.35 µM. shares compounds with T cruzi growth-1;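 active = mean replicate inhibition above about 95% and at least 55% of replicates individually reaching it, limit read from the data; inconclusive = only one of the two criteria is met; inactive = neither criterion is met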
T cruzi growth-3: blocks T. cruzi growth in NIH3T3 host cells | shares compounds with T cruzi growth-1 | T. cruzi beta-gal in NIH3T3, GalScreen luminescence, 90 h | inhibition, % at 2.09 µM | 5,600 compounds, 21% hits;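 active = mean inhibition above about 95%, with at least 55% of replicates also reaching it, limit read from the data; inconclusive = meets just one of the two conditions; inactive = meets neither condition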
3T3 cytotox: kills mouse NIH/3T3 fibroblasts; shares compounds with T cruzi growth-1; NIH/3T3 viability, CellTiter-Glo ATP luminescence, 90 h; cytotoxicity (signal decrease), % at 8.35 µM; 5,600 compounds, 14% hits;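 active = mean signal decrease across replicates above about 35% based on untreated-well scatter, with enough replicates individually passing, limit read from the data; inconclusive = no rule stated though some were filed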
3T3 cytotox 2: NIH/3T3 (mouse) viability loss; shares compounds with T cruzi growth-1; NIH/3T3 viability, CellTiter-Glo ATP luminescence, 90 h; inhibition, % at 24.9 µM; 5,600 compounds, 56% hits;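 active = mean loss of cell viability signal at or above a set limit, and enough replicates individually reaching it; inconclusive = meets only the mean limit or only the replicate share; inactive = meets neither condition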
Of the large screens only hits and unclear results are named; the others gave an inactive call (follow-up assays come after a bar, where shown). Sampled rows, rich in hits. Any-hit rate of the full collection: about 6.8%.

COc1ccccc1NC(=O)N1CCCCN2[C@@H](CO)[C@H](c3ccc(-c4ccccc4)cc3)[C@@H]2C1	T cruzi growth-1 102 | T cruzi growth-2 100 | T cruzi growth-3 inactive | 3T3 cytotox 45 | 3T3 cytotox 2 103
C[C@@H]1CN([C@@H](C)CO)C(=O)c2cc(NC(=O)Nc3ccc(C(F)(F)F)cc3)ccc2O[C@@H](C)CCCCO[C@H]1CN(C)Cc1ccc(C(=O)O)cc1	none
COc1ccc(NC(=O)N(C)C[C@@H]2Oc3ccc(NS(=O)(=O)c4ccc(F)cc4)cc3CC(=O)N([C@@H](C)CO)C[C@H]2C)cc1	none
C[C@H](CO)N1C[C@H](C)[C@@H](CN(C)Cc2ccc(F)cc2)Oc2cc(C#Cc3ccccn3)ccc2S1(=O)=O	T cruzi growth-1 127 | T cruzi growth-2 106 | T cruzi growth-3 102 | 3T3 cytotox inactive | 3T3 cytotox 2 inactive
CCCC#Cc1ccc([C@@H]2[C@H](CO)N3CCCCN(C(=O)c4ccc5c(c4)OCO5)C[C@@H]23)cc1	T cruzi growth-1 inconclusive | T cruzi growth-2 106 | T cruzi growth-3 inactive | 3T3 cytotox inactive | 3T3 cytotox 2 103
CNC[C@@H]1Oc2c(NC(=O)C3CCOCC3)cccc2C(=O)N([C@H](C)CO)C[C@H]1C	none
Cn1cnc(S(=O)(=O)N2CCCCN3[C@H](CO)[C@H](c4ccc(-c5ccc(F)cc5)cc4)[C@@H]3C2)c1	none
C/C=C/c1cnc2c(c1)C(=O)N([C@@H](C)CO)C[C@H](C)[C@H](CN(C)Cc1ccccc1F)O2	none (no result: T cruzi growth-1)
CNC[C@@H]1Oc2ccc(NS(=O)(=O)c3ccccc3)cc2C(=O)N([C@@H](C)CO)C[C@H]1C	none (no result: T cruzi growth-1)
Cc1ccc(S(=O)(=O)N(C)C[C@H]2Oc3c(cccc3N(C)C)C(=O)N([C@@H](C)CO)C[C@H]2C)cc1	T cruzi growth-1 102 | T cruzi growth-2 inactive | T cruzi growth-3 inactive | 3T3 cytotox inactive | 3T3 cytotox 2 inactive
C[C@@H]1CN([C@H](C)CO)C(=O)Cc2cc(NS(=O)(=O)c3cn(C)cn3)ccc2O[C@@H]1CN(C)C(=O)Nc1ccc2c(c1)OCO2	none
Cn1cnc(S(=O)(=O)N2CCCCN3[C@H](CO)[C@@H](c4ccc(-c5cccc(F)c5)cc4)[C@@H]3C2)c1	T cruzi growth-1 103 | T cruzi growth-2 104 | T cruzi growth-3 inactive | 3T3 cytotox inactive | 3T3 cytotox 2 64
CC=Cc1ccc2n(c1=O)C[C@H]1[C@H](CO)[C@@H](C(=O)N[C@H](C)c3ccccc3)[C@@H]2N1Cc1cccnc1 (mixture of isomers)	none
COc1ccc(NC(=O)N2CCCCN3[C@H](CO)[C@@H](c4ccc(-c5ccccc5C)cc4)[C@@H]3C2)cc1	none
C[C@H](CO)N1C[C@H](C)[C@@H](CN(C)Cc2ccccc2)Oc2cc(C3=CCCC3)ccc2S1(=O)=O	none
CN(C)C(=O)C[C@@H]1C[C@H]2c3cc(NS(=O)(=O)c4ccc(F)cc4)ccc3O[C@H]2[C@H](CO)O1	T cruzi growth-1 104 | T cruzi growth-2 inactive | T cruzi growth-3 inactive | 3T3 cytotox inactive | 3T3 cytotox 2 inactive
Cc1noc(C)c1NC(=O)Nc1ccc2c(c1)C(=O)N([C@H](C)CO)C[C@@H](C)[C@H](CN(C)C(=O)Nc1cccc3ccccc13)OCCCC[C@H](C)O2	none (no result: T cruzi growth-1)
C[C@@H]1CCCCO[C@@H](CN(C)C(=O)Nc2ccc3c(c2)OCO3)[C@H](C)CN([C@H](C)CO)C(=O)c2cc(NC(=O)CCC(F)(F)F)ccc2O1	none
CCCN(C)C[C@@H]1Oc2cc(C#Cc3ccccc3F)ccc2S(=O)(=O)N([C@@H](C)CO)C[C@H]1C	T cruzi growth-1 inconclusive | T cruzi growth-2 107 | T cruzi growth-3 inactive | 3T3 cytotox inactive | 3T3 cytotox 2 105
CC(C)NC(=O)N[C@H]1CC[C@@H](CCn2cc(-c3ccc(F)cc3)nn2)O[C@@H]1CO	none (no result: C diff growth)
COc1ccc(S(=O)(=O)N(C)C[C@H]2OCCCC[C@@H](C)Oc3ccc(NS(=O)(=O)c4ccc(Cl)cc4)cc3C(=O)N([C@@H](C)CO)C[C@H]2C)cc1	none (no result: T cruzi growth-1)
CN1c2ccc(-c3ccccc3F)cc2[C@@H]2[C@@H](CCN2S(=O)(=O)c2ccccc2)[C@H]1CO	none

Compound activity (PubChem)
